Test results: ChEMBL document CHEMBL3988442, “University of Dundee, Small-Polar-MMV Screening Library” (2021)
The whole screen tested about 48,000 compounds, of which about 13,000 (27%) showed an effect of 50% or more. The list shows a part of the results.

tested on: Wolbachia pipientis; test: Anti-Wolbachia Cell-Based Screen; assay type: functional; set-up: scale not given: in the data most compounds retested in dose-response had high values; conditions: 5 µM

Going from CN(C)Cc1nc(C(C)(C)NC(=O)c2ccc3ccccc3c2)no1 to O=C(CCn1ccc2ccccc21)N1CCC(Nc2cccnn2)CC1, the “Percent Effect” value falls from -5.67% to -13.71%.

First: Cc1cc(NC(=O)CNc2cccc(OC(F)F)c2C)n(C)n1
Second: CCN(Cc1ccoc1)C(=O)c1cc(C)c(C)c(S(N)(=O)=O)c1
The “Percent Effect” value of the first is higher: -2.043% for the first, -19.87% for the second.

Compared with Cc1cc(C(=O)NCC2(C(N)=O)CCOCC2)nn1C(C)(C)C, Cc1nn(C(C)(C)C)c(C)c1C(=O)NCC1(C(N)=O)CCOCC1 is lower in “Percent Effect” value: 9.321% for the first, -1.881% for the second.

Compared with Cc1nn(C)c(Cl)c1C(=O)NCC1(C(N)=O)CCOCC1, Cc1noc(Cl)c1CCC(=O)N1CCC(CC(N)=O)CC1 is lower in “Percent Effect” value: 99.78% for the first, -2.795% for the second.

First: CC(C)CN1CCN(Cc2nc3ccccc3[nH]2)[C@H]2CS(=O)(=O)C[C@H]21
Second: CCn1c(C(=O)N2CCN(CC(C)O)CC2)cc2ccccc21 (centres undefined)
The “Percent Effect” value of the first is higher: -2.653% for the first, -3.08% for the second.

Compared with CCc1nc(CCNC(=O)NC2CC(=O)N(C(C)(C)C)C2)cs1 (centres undefined), Cc1csc(CCCNC(=O)NC2CC(=O)N(C(C)(C)C)C2)n1 (centres undefined) is higher in “Percent Effect” value: 17.05% for the first, 79.6% for the second.

Going from Cc1nc(C)c(CCNC(=O)NC2CC(=O)N(C(C)(C)C)C2)s1 (centres undefined) to Cc1nn(CC(=O)N2CCC(Nc3cccnn3)CC2)c(C)c1Cl, the “Percent Effect” value falls from -0.9476% to -11.96%.

First: CC(=O)c1ccc(NC(=O)c2ccc3c(c2)C2(CCCCC2)CN3)cc1.O=C(O)C(F)(F)F
Second: O=C1CC(Cc2ccc(NC(=O)c3cccc(F)c3)cc2)C(=O)N1 (centres undefined)
The “Percent Effect” value of the first is higher: 13.81% for the first, -11.36% for the second.

Compared with CCC(O)CN1CCN(C(=O)c2cc3ccccc3n2CC)CC1 (centres undefined), CCn1c(C(=O)N2CCN(CC[S+](C)[O-])CC2)cc2ccccc21 (centres undefined) is higher in “Percent Effect” value: 81.21% for the first, 101.9% for the second.

Compared with CCn1c(C(=O)N2CCN(C(=O)COC)CC2)cc2ccccc21, CCn1c(C(=O)N2CCN(C(=O)NC(C)C)CC2)cc2ccccc21 is higher in “Percent Effect” value: -7.431% for the first, -5.351% for the second.

Going from CC(O)CN1CCN(C(=O)c2cccc(CC#N)c2)CC1 (centres undefined) to CC(O)CN1CCN(C(=O)c2cc3ccccc3n2C)CC1 (centres undefined), the “Percent Effect” value rises from 0.248% to 80.19%.

First: NC(=O)CN1CCCN(C(=O)c2ccn(-c3cccc(F)c3)n2)CC1
Second: CCn1c(C(=O)N2CCCN(CC(N)=O)CC2)cc2ccccc21
The “Percent Effect” value of the first is lower: -12.78% for the first, 113.2% for the second.

First: Cc1cccc2cc(C(=O)N3CCSCC3)n(C)c12
Second: Cc1cc(-c2cnc(N3CCSCC3)nc2-c2ccc(C)s2)on1
The “Percent Effect” value of the first is lower: -17.56% for the first, 126.2% for the second.

First: CCn1c(CN2CCN(CC(N)=O)CC2)nc2c(F)cccc21
Second: CC(O)CN1CCN(C(=O)c2cccn2Cc2ccncc2)CC1 (centres undefined)
The “Percent Effect” value of the first is lower: -7.265% for the first, -5.756% for the second.

Compared with COc1ccc(C)cc1-c1csc(Cn2ccc(=O)[nH]c2=O)n1, COc1cc(NC(=O)NCCO)ccc1N1CCOC1=O is higher in “Percent Effect” value: -13.88% for the first, -1.059% for the second.

First: c1cnn(Cc2nnc(C3CCN(C4CCOCC4)CC3)n2C2CC2)c1
Second: Cc1cnn(CCC(=O)N2CCC(Nc3cccnn3)CC2)c1
The “Percent Effect” value of the first is lower: -3.51% for the first, 5.382% for the second.

First: O=C(COc1ccccc1F)NCCC(O)c1ccco1 (centres undefined)
Second: Cc1ccccc1NC1CCN(C(=O)CCc2ccco2)CC1
The “Percent Effect” value of the first is lower: -8.311% for the first, 99.83% for the second.

Going from Cc1ccc(CNC2(Cc3cc(-c4ccc(F)cc4)on3)COC2)o1 to Cc1ccc(CCC(=O)N2CCC(Nc3cccnn3)CC2)cc1, the “Percent Effect” value rises from -24.42% to 118.9%.

First: CCN(c1cccc(F)c1)S(=O)(=O)c1cc(C(=O)O)cc2c1CCC2
Second: O=C(O)c1cc(-c2ccoc2)cc(S(=O)(=O)N2CCSCC2)c1
The “Percent Effect” value of the first is lower: -8.987% for the first, 11.83% for the second.

Going from CC(Nc1cccc(CN2CCOC2=O)c1)C(=O)N1CCNC1=O (centres undefined) to Cc1cc(CN2CCN(C(=O)NC(C)c3cccnc3)CC2)on1 (centres undefined), the “Percent Effect” value falls from -9.338% to -9.533%.

Going from Cc1ccc(NC2CCN(C(=O)CCc3ccco3)CC2)nn1 to O=C(CCc1ccco1)N1CCC(Nc2cccnn2)CC1, the “Percent Effect” value rises from -2.742% to 108.6%.

First: Cc1noc(Cl)c1CCC(=O)N1CCC(Nc2cccnn2)CC1
Second: COCCCC(=O)N1CCC(Nc2cccnn2)CC1
The “Percent Effect” value of the first is lower: 97.17% for the first, 100.5% for the second.

Compared with CC(C)(C)SCCCC(=O)N1CCC(Nc2cccnn2)CC1, O=C(CCCc1ccccn1)N1CCC(Nc2cccnn2)CC1 is lower in “Percent Effect” value: -0.09307% for the first, -8.554% for the second.

Going from CCOC(=O)NC1CCCN(Cc2ccc(-n3cncn3)c(C)c2)C1 (centres undefined) to Cc1cc(N2CCC(NC(=O)CCc3ccco3)CC2)nc(C)n1, the “Percent Effect” value falls from 8.303% to 7.107%.

Going from Cn1cc(N2CCN(c3ccc(C#N)cc3F)CC2=O)cn1 to O=C1c2cnc(N3CCOCC3)nc2CN1c1ccc2c(c1)OCO2, the “Percent Effect” value rises from -27.57% to -5.261%.

First: COc1ccc(CNC(C)c2cccc(Cl)c2)c(OC)c1OC (centres undefined)
Second: Cc1nc(N2CCOCC2)nc(C)c1NS(=O)(=O)c1ccccc1
The “Percent Effect” value of the first is lower: 0.8374% for the first, 4.303% for the second.

Compared with O=C(CCOc1ccccc1)N1CCC(Nc2cccnn2)CC1, O=C(CCCc1ccccc1)N1CCC(Nc2cccnn2)CC1 is higher in “Percent Effect” value: -3.199% for the first, 109.6% for the second.

Going from O=C(CCc1ccccc1F)N1CCC(Nc2cccnn2)CC1 to CS(=O)(=O)N[C@H]1CN(C(=O)CCc2ccco2)C[C@@H]1C1CC1, the “Percent Effect” value falls from 101.4% to -12.24%.

First: CSc1ncccc1C(=O)N1C[C@H]2CC[C@@H]1CN(c1cnccn1)C2
Second: O=C(O)[C@]12CCCN(Cc3nccs3)[C@@H]1CCN(c1cnccn1)C2
The “Percent Effect” value of the first is lower: -13.27% for the first, 6.87% for the second.

First: CCCN(CCC)S(=O)(=O)c1cc(NC(C)=O)ccc1C
Second: CCCNC(=O)N1CCC(Oc2cc(C)ccc2F)(C(=O)O)CC1
The “Percent Effect” value of the first is higher: 31.01% for the first, -9.891% for the second.

Compared with O=C(NCC1CC1)[C@H]1CC[C@@H]2[C@@H](CCN2Cc2nccs2)O1, O=C(NCC1CCOCC1)[C@@H]1C[C@@H]2[C@@H](CCN2Cc2nccs2)O1.O=C(O)C(F)(F)F is lower in “Percent Effect” value: 114.7% for the first, 97.65% for the second.

Going from COCCNC(=O)[C@@H]1CC[C@@H]2[C@@H](CCN2Cc2cnn(C)c2)O1 to Cc1cnc(CNC(=O)[C@@H]2CC[C@@H]3[C@@H](CCN3Cc3ccco3)O2)cn1, the “Percent Effect” value rises from -9.722% to -4.994%.

First: COCCN1CCN(CC(=O)N(C)Cc2cccc(F)c2)CC1C (centres undefined)
Second: CCN1CCN(c2ncc(-c3cc(C)no3)c(-c3ccc(C)s3)n2)CC1
The “Percent Effect” value of the first is higher: -2.425% for the first, -7.299% for the second.

First: Cc1cc(-c2cnc(N3CCN(C)CC3)nc2-c2ccc(C)s2)on1
Second: Cc1cc(-c2cnc(N3CCCC3)nc2-c2ccc(C)s2)on1
The “Percent Effect” value of the first is lower: -10.07% for the first, 81.04% for the second.

Compared with Cc1cc(-c2cnc(N3CCOCC3)nc2-c2ccc(C)s2)on1, Cc1ccc(-c2cc(C(F)(F)F)nc(N3CCOCC3)n2)s1 is higher in “Percent Effect” value: 90.53% for the first, 100.5% for the second.

Compared with Cc1ccc(-c2cc(-c3nc(CN4CCN(C)CC4)no3)[nH]n2)s1, Cc1cnc(N2CCN(C)CC2)nc1-c1ccnn1C is lower in “Percent Effect” value: -11.14% for the first, -36.32% for the second.

Compared with Cc1noc(C)c1CN(C)Cc1cnc(N2CCOCC2)nc1, CCc1cc(NCCC(F)(F)F)nc(N2CCOCC2)n1 is lower in “Percent Effect” value: -2.338% for the first, -15.1% for the second.
